Shown are actives, neighbours in structure and some others; about 3.4% of the full set was active somewhere.
GPR151 ag: activators of human GPR151, primary screen, cell-based, PathHunter beta-arrestin, luminescence; actives 1% (n = 650,000); G-protein coupled receptor 151 (Homo sapiens), Q8TDV0; PathHunter beta-arrestin GPR151 cells; activation, % at 11.2 µM; AID 1508602, 2020; in the data active means activation above about 4.9%
MITF inh: MITF inhibitors, primary screen, biochemical, AlphaScreen, human | AID 1259374, 2018 | inhibition, % at 2.6 µM | AlphaScreen MITF homodimerization, bead proximity signal | Microphthalmia-associated transcription factor (Homo sapiens), O75030 | actives 0.91% (n = 650,000); in the data active means inhibition above about 50%
FBW7 activator: FBW7 E3 ligase activators, primary screen, biochemical, AlphaScreen, human; AlphaScreen FBW7–phospho-cyclin E peptide binding, activator screen; normalized activity (activation), % at 26.1 µM; actives 0.13% (n = 650,000); AID 1259310, 2017; in the data active means normalized activity above about 1.9%;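 further: purified mutant Fbw7 with reduced substrate affinity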
Target sequence (Q969H0 whole entry, looked up): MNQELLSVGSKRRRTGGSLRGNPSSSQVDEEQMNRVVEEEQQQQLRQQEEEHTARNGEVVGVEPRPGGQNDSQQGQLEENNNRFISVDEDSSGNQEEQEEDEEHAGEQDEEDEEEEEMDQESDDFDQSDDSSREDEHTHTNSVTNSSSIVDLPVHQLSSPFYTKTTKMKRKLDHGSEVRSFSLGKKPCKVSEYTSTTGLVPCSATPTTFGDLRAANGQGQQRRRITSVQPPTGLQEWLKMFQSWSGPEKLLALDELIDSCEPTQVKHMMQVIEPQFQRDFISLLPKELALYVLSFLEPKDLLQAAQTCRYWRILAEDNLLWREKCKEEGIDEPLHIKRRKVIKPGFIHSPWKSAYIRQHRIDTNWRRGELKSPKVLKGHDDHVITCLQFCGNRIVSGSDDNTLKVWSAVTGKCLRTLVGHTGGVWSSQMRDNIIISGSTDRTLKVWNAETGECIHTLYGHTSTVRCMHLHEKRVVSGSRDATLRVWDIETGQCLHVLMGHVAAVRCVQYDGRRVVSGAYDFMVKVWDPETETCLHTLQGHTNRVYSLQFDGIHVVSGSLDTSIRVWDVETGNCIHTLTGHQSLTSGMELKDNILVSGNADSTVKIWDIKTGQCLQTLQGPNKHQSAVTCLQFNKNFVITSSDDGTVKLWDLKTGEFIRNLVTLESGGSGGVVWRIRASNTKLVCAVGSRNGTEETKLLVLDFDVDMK
TEAD-YAP inh: TEAD-YAP interaction inhibition, primary screen, TEAD-YAP interaction inhibitor project, luminescence, HEK-TIYL cells; TEAD-Gal4/YAP UAS-luciferase luminescence; inhibition, % at 9.12 µM; actives 1.4% (n = 640,000); in the data active means inhibition above about 32%
GPR151 conf act: GPR151 activators, triplicate retest, confirmation, cell-based, PathHunter beta-arrestin, luminescence; shares compounds with GPR151 ag; GPR151 PathHunter beta-arrestin cells, 90 min; % of EA-reagent control over plate median; activation, % at 11.2 µM; 6,700 tested, under 10 active;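 active means mean percent activation across replicates above the confirmation screen cutoff of 4.91%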
GPR119 ag: GPR119 activators in beta-arrestin cells, counter-screen for GPR151 activator project, cell-based, PathHunter beta-arrestin, luminescence, triplicate | shares compounds with GPR151 ag | activation, % at 11.2 µM | AID 1508611, 2020 | actives 0.3% (n = 6,700) | 90 min; 0 = compound-well median, 100 = enzyme-acceptor control;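 active means mean percent activation in the counterscreen above 29.09%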;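 further: counterscreen on off-target GPR119 to flag nonselective hits from the GPR151 activator screen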
Each line names hits and unclear results; the compound was inactive in the other large screens (follow-up assays come after a bar, where shown); ! = not active in a repeat.

CC(=O)/C=C/c1ccc(OC(F)F)cc1	GPR151 ag 6.0 | GPR151 conf act inactive | GPR119 ag inactive
Cc1cc(OCC(=O)NCC(C)CN(C)C)ccc1Cl (stereo unspecified)	GPR151 ag 5.8 | GPR151 conf act inactive | GPR119 ag inactive
O=C(N/N=C/c1cccs1)C1CC(=O)N(c2ccc(Cl)cc2)C1 (stereo unspecified)	GPR151 ag 11.8 | GPR151 conf act inactive | GPR119 ag inactive
Cc1nc(N2CCOCC2)c2oc3ccccc3c2n1	GPR151 ag 7.4 | GPR151 conf act inactive | GPR119 ag inactive
O=C(CSc1nc(=O)n(CCCO)c2c1CCCC2)N1CCN(c2ccccc2)CC1	none
CCOC(=O)c1[nH]c(C)c(C(=O)Nc2cccc(OC)c2)c1C	none
CCCNS(=O)(=O)c1ccc2[nH]c3c(c2c1)CCCC3	none
CCc1sc(C(=O)NCc2ccccc2OC)cc1C	GPR151 ag 5.5 | GPR151 conf act inactive | GPR119 ag inactive
O=C(Nc1ccc(Oc2cccnc2)cc1)C1CCN(Cc2ccc(F)cc2)CC1	none
Cc1ccc(CCNC(=O)CN2CCN(Cc3cccc(C)c3)C2=O)cc1	GPR151 ag 5.5 | GPR151 conf act inactive | GPR119 ag inactive
Cc1cc(NC2CC2)nc(Nc2ccc(-n3ccnc3)cc2)n1	GPR151 ag 5.3 | GPR151 conf act inactive | GPR119 ag inactive
CC(C)CCn1c(=O)c2sccc2n2c(CCCC(=O)NC3CC3)nnc12	GPR151 ag 5.0 | GPR151 conf act inactive | GPR119 ag inactive
CSc1cccc(NC(=O)CCC(=O)N2CCSc3ccccc32)c1	GPR151 ag 17 | GPR151 conf act inactive | GPR119 ag inactive
COc1ccccc1/C=C/CN1CCc2nnc(C(C)NC(=O)C3CCOCC3)n2CC1 (stereo unspecified)	none
NC(=O)Cn1nc([N+](=O)[O-])nc1Sc1n[nH]c(-c2ccccc2Cl)n1	none
N#C/C(=C\c1cn(CC(=O)NCC2CCCO2)c2ccccc12)C(=O)NC1CC1 (stereo unspecified)	none
COc1cccc(CN2CCN(Cc3cc(Cl)c(O)c(OC)c3)CC2CCO)c1 (stereo unspecified)	GPR151 ag 6.3 | GPR151 conf act inactive | GPR119 ag inactive
Cc1ccc(NC(=O)CN(c2ccc(Br)c(C)c2)S(C)(=O)=O)cc1	none
COCCNc1nc(-c2cccc(N(C)C)c2)ccc1C(=O)NCCNC(C)=O	none
COc1ccc(S(=O)(=O)N(CC(=O)O)c2ccc(Cl)cc2)cc1	GPR151 ag 5.6 | GPR151 conf act inactive | GPR119 ag inactive
Cc1ccc2c(c1)/C(=C\c1ccc(Br)cc1)c1cc3ccccc3nc1-2	GPR151 ag 6.1 | GPR151 conf act inactive | GPR119 ag inactive
CCc1ccccc1NC(=O)c1sc2nc3c(cc2c1N)C(=O)CC(C)(C)C3	none
Cc1cnc(NCCCN2CCCC2=O)nc1NCCCN1CCCC1=O	GPR151 ag 6.8 | GPR151 conf act inactive | GPR119 ag inactive
CC(C)NC(=O)Cn1c(SCC(=O)N2C(C)CCCC2C)nc2ccccc21 (stereo unspecified)	none
O=C(NCCc1nc(-c2ccncc2)n[nH]1)C1(c2ccccc2)CCCC1	GPR151 ag 5.9 | GPR151 conf act inactive | GPR119 ag inactive
COc1ccc(CNC(=O)C(F)(F)F)cc1	none
CC(=O)Nc1ccccc1NC(=O)CCN1C(=O)c2ccccc2C1=O	none
Cc1ccc(Cn2cnc3ccccc32)cc1	none
CCc1nnc(NC(=O)C2(c3cccc(F)c3)CCCC2)s1	GPR151 ag 5.2 | GPR151 conf act inactive | GPR119 ag inactive
COCC(=O)N(C)C(Cc1ccc(F)cc1)C1CCN(C(=O)c2cn[nH]c2)CC1 (stereo unspecified)	none
O=C(NCc1ccccc1)C1C2C=CC3(CN(Cc4ccccc4)C(=O)C13)O2 (stereo unspecified)	none
Cc1ccccc1OCC(=O)Nc1ccc(Cl)c(-c2nc3ccccc3s2)c1	GPR151 ag 6.4 | GPR151 conf act inactive | GPR119 ag inactive
Ic1ccc(-c2cn3c(n2)sc2ccccc23)cc1	none
COc1ccc2cc3c(N)nn(C(=O)/C=C/c4ccc5c(c4)OCO5)c3nc2c1	none
N#Cc1c(-c2ccccc2)c(C#N)c(=O)n(N)c1N	none
COC(=O)c1ccc(-c2ccco2)n1CC(C)=O	none
CC1(C)CC(=O)C2=C(C1)OC(c1ccc(Cl)cc1Cl)C(C#N)=C2N (stereo unspecified)	GPR151 ag 10.4 | GPR151 conf act inactive | GPR119 ag inactive
Cc1ccc2c(c1)-c1onc(C(=O)N3CCN(C4CCCCC4)CC3)c1CO2	none
O=C(COc1ccc(Cl)cc1Cl)NC1CC2CCC1C2 (stereo unspecified)	GPR151 ag 5.3 | GPR151 conf act inactive | GPR119 ag inactive
CC1(C)CC2CC(C)(CN2CC(C)(C)NS(=O)(=O)c2cccs2)C1 (stereo unspecified)	none
O=C(CCN1C(=O)c2ccccc2C1=O)Nc1cc([N+](=O)[O-])ccc1O	GPR151 ag 5.8 | GPR151 conf act inactive | GPR119 ag inactive
CCOC(=O)CSc1ccc(C(=O)OCC)cc1[N+](=O)[O-]	none
CC(C)(C)C#C/C=N/n1nnc(-c2ccccc2)n1	GPR151 ag 5.8 | GPR151 conf act inactive | GPR119 ag inactive
Cc1cc(=O)[nH]c(N/N=C/c2cc(Br)cc(Br)c2O)n1	none
Cc1cccc(NC(=O)CN(C2=NC3CS(=O)(=O)CC3S2)c2ccccc2)c1 (stereo unspecified)	none
Cc1ccc(N2C(=O)CC(Sc3nc(-c4ccccc4)ccc3C#N)C2=O)cc1 (stereo unspecified)	none
CCOC(=O)C(C)NC(=O)C12CC3CC(CC(C3)C1)C2 (stereo unspecified)	none
NC(=O)c1ccc(-n2c(CCC(=O)O)ccc2-c2ccc(F)cc2)cc1	GPR151 ag 9.7 | GPR151 conf act inactive | GPR119 ag inactive
Cc1ccc2c(c1)-c1c(cnn1CC(=O)N(C)c1ccccc1C)CO2	GPR151 ag 7.1 | GPR151 conf act inactive | GPR119 ag inactive
O=C(Cc1ccc(Br)cc1)c1ccc(O)cc1O	none
C=CCN=c1scc(-c2ccc(O)c(C(N)=O)c2)n1/N=C/c1cc(OC)ccc1OC	none
COc1ccc(NC(=O)C/C(C)=N/NC(=O)Cc2ccc(-c3ccccc3)cc2)c(OC)c1	none
